The test system of the assay is Leishmania donovani. Kind of assay: Leishmania intramacrophage assay. The format is functional, organism-based. Also on record: scale not given: in the data most compounds retested in dose-response had high values.

About 1,000 (1.4%) of roughly 69,000 compounds showed an effect of 50% or more. Shown is part of a subset that was picked to be rich in strong results.

As for `CC(C)CN1CC(O)CN(S(=O)(=O)c2ccccc2)CC1=O` (stereo not drawn), where the note is “30.3 µM, […]”, the “Percent Effect” value is reported as -1.941%. In the case of `CN(Cc1ccncc1)C(=O)NCc1nnc2n1CCCCC2`, for the setting “30 µM”, the “Percent Effect” value is recorded as -1.906%. On to `COCCn1cc(NCc2cn(C)nc2-c2ccncc2)cn1`, for which the “Percent Effect” value (30.3 µM, […]) came out at 4.13%. Regarding `O=C(O)C(F)(F)F.OCCN1CCOC2(CCCN(c3cccc(F)c3)C2)C1` (stereo not drawn), the “Percent Effect” value (30 µM, 30.03 µM) stood at 37.14%. With `Cc1ccc(C2CSCCN2C(=O)c2cccs2)o1` (stereo not drawn), under “30.3 µM, […]”, the “Percent Effect” value stood at 15.58%. For the compound `CN1CC2(CCN(C(=O)c3cn4cccnc4n3)CC2)CC1=O`, the “Percent Effect” value (30.3 µM, […]) is listed as -9.039%. On the same count and under the same terms, the value for `CCN1CC2(CCC1=O)CCN(C(=O)c1cn3cccnc3n1)CC2` was 50.01%; that for `CC(C)CN1CC2(CCN(C(=O)c3cn4cccnc4n3)CC2)CC1=O` was -23.89%; that for `CC1c2ncc(Cn3cncn3)n2CCN1C(=O)Cc1cccs1` (stereo not drawn) was 31.82%. With `CCOCc1cnc2n1CCN(C(=O)Cc1ccco1)C2C` (stereo not drawn), where the note is “30.3 µM, […]”, the “Percent Effect” value turned out to be 17.38%. Take `CCOCc1cnc2n1CCN(C(=O)Cc1cccs1)C2C` (stereo not drawn): the “Percent Effect” value (30.3 µM, […]) was 53.58%. Turning to `Cl.c1cnc(Nc2cncc(C3CCCN3)n2)cn1` (stereo not drawn), for the setting “30.3 µM, […]”, the “Percent Effect” value turned out to be 5.876%. Consider `Cc1cnc(N2CCC3(CC2)CC(NC(=O)N(C)C)CO3)nc1` (stereo not drawn), for which the “Percent Effect” value (30.3 µM, […]) stood at 5.267%. With `CCCNC(=O)c1cc2c(s1)CCN2c1ncccn1`, the “Percent Effect” value (30.3 µM, […]) is reported as 24.35%. Regarding `O=C(NCC1CC1)c1cc2c(s1)CCN2c1ncccn1`, for the setting “30.3 µM, […]”, the “Percent Effect” value is 54.07%. On to `O=C(NCCN1CCCC1)c1cc2c(s1)CCN2c1ncccn1`, for which the “Percent Effect” value (30.3 µM, […]) is 35.65%. As to `COc1ccc(CCN2C(=O)O[C@@H]3CN(C4CCSCC4)C[C@@H]32)cc1`, the “Percent Effect” value (30.3 µM, […]) is 4.59%. Consider `COc1cccn(C(C)C(=O)NC2CCCC2)c1=O` (stereo not drawn), for which, where the note is “30.3 µM, […]”, the “Percent Effect” value is 28.93%. `COc1cc(CN2CCCC2c2cccc(F)c2)cc(OC)c1OC` (stereo not drawn): the “Percent Effect” value (30.3 µM, […]) turned out to be 4.07%. Turning to `COc1ccc(CN2CCCC2c2cccc(F)c2)c(OC)c1OC` (stereo not drawn), the “Percent Effect” value (30.3 µM, […]) is given as 53.41%.

Take `COc1cccc(CN2CCCC2c2cccc(F)c2)c1OC` (stereo not drawn): where the note is “30.3 µM, […]”, the “Percent Effect” value turned out to be 48.24%.

Take `Clc1cc(Cl)cc(CN2CCC(NCc3ncc[nH]3)CC2)c1`: the “Percent Effect” value (30.3 µM, […]) is 84.31%.

With `O=C1CC(NCc2ccncc2)CN1CCc1cccc(Cl)c1` (stereo not drawn), the “Percent Effect” value (30.3 µM, […]) came out at 37.94%.

For the compound `Brc1ccc(CN2CCC(NCc3ncc[nH]3)CC2)cc1`, the “Percent Effect” value (30.3 µM, […]) is given as 85.49%. With `Clc1cccc(N2CCC(NCc3cc[nH]n3)C2)c1` (stereo not drawn), the “Percent Effect” value (30.3 µM, […]) is recorded as 14.09%. Consider `Cc1cccc(OC2CCN(Cc3ncc[nH]3)CC2)c1`, for which, under “30.3 µM, […]”, the “Percent Effect” value is -10.49%. Regarding `CN1CCN(Cc2cccc(NCc3ncc[nH]3)c2)CC1`, the “Percent Effect” value (30.3 µM, […]) stood at 3.083%. `Clc1cccc(N2CCC(NCc3ncc[nH]3)C2)c1` (stereo not drawn): under “30.3 µM, […]”, the “Percent Effect” value amounted to 26.13%. Consider `O=C1CC(NCc2ncc[nH]2)CN1CCc1cccc(Cl)c1` (stereo not drawn), for which, under “30.3 µM, […]”, the “Percent Effect” value is 87.49%.

Consider `Clc1cc(Cl)cc(CN2CCC(NCc3cc[nH]n3)CC2)c1`, for which, where the note is “30.3 µM, […]”, the “Percent Effect” value is recorded as 71.72%. Turning to `COc1ccc(CCN2CC(NCc3ncc[nH]3)CC2=O)cc1` (stereo not drawn), the “Percent Effect” value (30.3 µM, […]) was 17.72%. On to `COc1cc(OC)cc(N2CCC(NCc3cc[nH]n3)C2)c1` (stereo not drawn), for which the “Percent Effect” value (30.3 µM, […]) worked out at 11.55%. As to `Cc1nc[nH]c1CNC1CC(=O)N(CCc2cccc(Cl)c2)C1` (stereo not drawn), the “Percent Effect” value (30.3 µM, […]) is -19.6%.

With `O=c1cnc2ccccc2n1CCCn1cccn1`, where the note is “30.3 µM, […]”, the “Percent Effect” value is -23.4%. As to `Cc1cc(O)c(OCC(=O)/N=c2\[nH]cc(C)s2)cn1`, for the setting “30 µM, 30.03 µM”, the “Percent Effect” value was 13.79%. `CC(=O)Nc1nc(C(=O)N2CCCC2c2noc(C3CC3)n2)cs1` (stereo not drawn): the “Percent Effect” value (30.3 µM, […]) is recorded as 0.7706%.

As for `CN1CC(c2ccccc2)CC12CCN(C(=O)c1cccnc1)CC2` (stereo not drawn), the “Percent Effect” value (30.3 µM, […]) is recorded as 13.25%. As for `CC(C)n1ccnc1C1CCN(C(=O)C2COc3ccccc3O2)CC1` (stereo not drawn), under “30 µM, 30.03 µM”, the “Percent Effect” value is -2.599%. Take `Cc1cc(C)nc(NCCC(=O)Nc2ccc(Cn3cncn3)cc2)n1`: where the note is “30.3 µM, […]”, the “Percent Effect” value came to 18.2%.

`COc1cc(N2CC[C@@H]3O[C@@H](c4ccnc(C)n4)C[C@H]3C2)ncn1`: for the setting “30.3 µM, […]”, the “Percent Effect” value is listed as 16.01%. Regarding `Cc1ccc(N2CC[C@@H]3O[C@@H](c4ccncn4)C[C@H]3C2)nn1`, the “Percent Effect” value (30.3 µM, […]) came to 12.48%. With `COc1cc(N2CC[C@@H]3O[C@@H](c4ccncn4)C[C@H]3C2)ncn1`, under “30.3 µM, […]”, the “Percent Effect” value was 101.1%. As for `CC(=O)Nc1ncc(S(=O)(=O)Nc2ccccc2)s1`, the “Percent Effect” value (30.3 µM, […]) is -54.24%. Consider `CCc1nnc(CNC2CCCN(Cc3noc(C4CC4)n3)C2)o1` (stereo not drawn), for which the “Percent Effect” value (30 µM) is -1.291%. Regarding `O=c1[nH]cnc2c1CCN(S(=O)(=O)c1ccc(OC(F)(F)F)cc1)C2`, the “Percent Effect” value (30.3 µM, […]) worked out at 24.26%. Turning to `O=c1[nH]cnc2c1CCN(S(=O)(=O)c1ccc(Cl)cc1)C2`, for the setting “30.3 µM, […]”, the “Percent Effect” value is recorded as 10.57%.

Take `CCOCCOc1ccc(S(=O)(=O)N2CCc3c(nc[nH]c3=O)C2)cc1`: the “Percent Effect” value (30.3 µM, […]) is listed as 59.04%. Regarding `CC(=O)c1cn(CCC(=O)NCCC(=O)O)c2ccccc12`, where the note is “30 µM, 30.03 µM”, the “Percent Effect” value was determined as 18%. `CN(C)c1cccc(C(=O)N2CCn3c(nnc3-c3ccccc3)C2)c1`: the “Percent Effect” value (30.3 µM, […]) was determined as 3.878%. On to `O=C1Nc2ccccc2CC12CCCN2Cc1ccc(F)cc1` (stereo not drawn), for which the “Percent Effect” value (30.3 µM, […]) is -31.7%.

For `O=C1Nc2ccccc2CN(CC2CC2)C12CCNC2` (stereo not drawn), the “Percent Effect” value (30.3 µM, […]) came to 19.67%. Regarding `CCCN1Cc2ccccc2NC(=O)C12CCNC2` (stereo not drawn), for the setting “30.3 µM, […]”, the “Percent Effect” value came to 13.56%. With `O=C1Nc2ccccc2CN(CC2CCCC2)C12CCNC2` (stereo not drawn), for the setting “30.3 µM, […]”, the “Percent Effect” value worked out at 67.89%.

With `O=C1Nc2ccccc2CNC12CCN(CC1CCCC1)CC2`, for the setting “30.3 µM, […]”, the “Percent Effect” value was -1.284%. On the same count and under the same terms, the value for `O=C1Nc2ccccc2CN(C/C=C/c2ccccc2)C12CCNC2` (stereo not drawn) was 95.58%. The same measure, in the same setting: the value for `CC(C)NC(=O)Nc1ccc(-c2nc(C(C)C)no2)cc1` was -3.03%; that for `Cc1cc2[nH]cc(C(=O)N3CCCCC3c3ccc(F)cc3)c(=O)n2n1` (stereo not drawn) was 54.57%. Take `Cc1nc2[nH]cc(C(=O)N3CCCCC3c3ccc(F)cc3)c(=O)n2n1` (stereo not drawn): for the setting “30.3 µM, […]”, the “Percent Effect” value is reported as -11.65%. In the case of `Cc1cc(=O)c(C(=O)N2CCCCC2c2ccc(F)cc2)c[nH]1` (stereo not drawn), under “30.3 µM, […]”, the “Percent Effect” value was found to be 7.21%. For the compound `COc1c(CNCCNC(=O)c2ccco2)c(C)nn1C`, the “Percent Effect” value (30 µM, 30.03 µM) is reported as 1.036%. Consider `CCn1nc(C)c2ccn(CC(=O)NCCCOC)c(=O)c21`, for which, where the note is “30.3 µM, […]”, the “Percent Effect” value turned out to be 6.815%. With `Cc1cc(C(=O)N2CCCC(c3nccn3Cc3cscn3)C2)on1` (stereo not drawn), the “Percent Effect” value (30.3 µM, […]) came out at 7.716%. In the case of `Cc1nc2ccccn2c1CN1C[C@@H](CN(C)C)[C@@H](CO)C1`, the “Percent Effect” value (30.3 µM, […]) is on record as 28.56%.

Take `Cc1nc2ccccn2c1CN1C[C@@H](CN(C)CCO)[C@@H](CO)C1`: for the setting “30.3 µM, […]”, the “Percent Effect” value was 17.46%.

Regarding `Cc1nc2ccccn2c1CN1C[C@@H](CN2CCOCC2)[C@@H](CO)C1`, the “Percent Effect” value (30.3 µM, […]) is 60.75%. Regarding `Cc1ccccc1OC1CN(Cc2c(C)nc3ccccn23)C1`, the “Percent Effect” value (30.3 µM, […]) amounted to 56.4%. `Cc1nc(CN2C[C@@H](CN3CCOCC3)[C@@H](CO)C2)c2ccccn12`: under “30.3 µM, […]”, the “Percent Effect” value was -8.953%. On the same count and under the same terms, the value for `COc1ccccc1OC1CN(C(=O)Cc2c(C)nc3ccccn23)C1` was 42.17%.

The record behind these values is ChEMBL document CHEMBL3988442, “University of Dundee, Small-Polar-MMV Screening Library” (2021).
